According to PubChem BioAssay (NCI):
This is part of a sample that, as a whole, favours compounds with a hit. Of some 79,000 tested, about 15% had one in any assay. The source made the active and inactive calls. Cut-off read from the data, not from the text of the source: active = growth inhibition above about 70%; inactive = the rest.

Assays:
[1] = NCI Yeast Anticancer Drug Screen. Data for the mec2-1 strain (AID 157); conditions: S. cerevisiae mec2-1 strain, hits give high values
Procedure, shortened: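 Vehicle-treated cultures served as reference for growth inhibition of compound-exposed mec2-1 yeast.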

[2] = NCI Yeast Anticancer Drug Screen. Data for the sgs1 mgt1 strain (AID 161);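 note: 0% = growth of cultures given vehicle only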; conditions: S. cerevisiae sgs1 mgt1 strain, hits give high values
Procedure, shortened: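 Inhibition of yeast growth, normalised to vehicle-treated controls, is reported for a strain bearing genetic alterations in DNA damage repair.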

[3] = NCI Yeast Anticancer Drug Screen. Data for the CLN2oe strain (AID 163);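 note: 0% = growth of vehicle-only control cultures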; conditions: S. cerevisiae CLN2oe strain, hits give high values
Procedure, shortened: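 Inhibition relative to vehicle-treated yeast is reported. Cells: strain with genetic alteration in cell-cycle control, grown with compound.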

[4] = NCI Yeast Anticancer Drug Screen. Data for the cln2 rad14 strain (AID 165);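 note: 0% = growth equal to vehicle treated cultures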; conditions: S. cerevisiae cln2 rad14 strain, hits give high values
Procedure, shortened: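 Each compound was tested on cln2 rad14 yeast. Inhibition of growth was calculated against vehicle-exposed controls.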

[5] = NCI Yeast Anticancer Drug Screen. Data for the bub3 strain (AID 167); conditions: S. cerevisiae bub3 mutant strain, hits give high values
Procedure, shortened: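 In this screen, a yeast mutant lacking normal mitotic checkpoint function is challenged with compound. Relative growth versus vehicle gives the inhibition value.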

[6] = NCI Yeast Anticancer Drug Screen. Data for the mlh1 strain (AID 171);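 note: 0% = growth of vehicle-treated control cultures of the same strain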; conditions: S. cerevisiae mlh1 strain growth inhibition, hits give high values
Procedure, shortened: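 Vehicle-normalised growth inhibition of a repair- or checkpoint-altered yeast strain following compound treatment.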

[7] = NCI Yeast Anticancer Drug Screen. Data for the sgs1 strain (AID 173);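 note: 0% = growth of vehicle-only control cultures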; conditions: S. cerevisiae sgs1 mutant, hits give high values
Procedure, shortened: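 Screen format: yeast with repair or checkpoint alterations, compound exposure, growth read relative to vehicle.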

[8] = NCI Yeast Anticancer Drug Screen. Data for the mlh1 rad18 strain (AID 175); conditions: S. cerevisiae mlh1 rad18 strain growth inhibition, hits give high values
Procedure, shortened: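 Vehicle-treated cultures served as the reference for growth inhibition in a yeast strain carrying DNA damage repair alterations exposed to each compound.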

[9] = NCI Yeast Anticancer Drug Screen. Data for the rad18 strain (AID 177); conditions: S. cerevisiae rad18 mutant growth inhibition, hits give high values
Procedure, shortened: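 Test articles were incubated with altered yeast defective in DNA damage repair. Results are given as inhibition of growth versus vehicle.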

[10] = NCI Yeast Anticancer Drug Screen. Data for the rad52 strain (AID 147);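 note: 0% = growth of vehicle-treated control cultures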; conditions: S. cerevisiae rad52 mutant growth inhibition, hits give high values
Procedure, shortened: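 Vehicle-treated cultures served as the reference for growth inhibition of compound-exposed yeast bearing a DNA repair mutation.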

[11] = NCI Yeast Anticancer Drug Screen. Data for the wt1 strain (AID 149);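 note: 0% = growth of vehicle-treated wt1 cultures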; conditions: S. cerevisiae wt1 strain (SPY 50644) growth inhibition, hits give high values
Procedure, shortened: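 wt1 strain grown with compound or vehicle; inhibition taken from the growth difference.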

[12] = NCI Yeast Anticancer Drug Screen. Data for the rad50EPP+ strain (AID 151);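 note: 0% = growth of vehicle-treated control cultures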; conditions: S. cerevisiae rad50 mutant strain, hits give high values
Procedure, shortened: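 In this screen, rad50EPP+ yeast were exposed to compounds. Growth inhibition was scored against vehicle-treated controls.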

[13] = NCI Yeast Anticancer Drug Screen. Data for the mgt1 strain (AID 153); conditions: S. cerevisiae mgt1 mutant growth inhibition, hits give high values
Procedure, shortened: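 mgt1 strain exposed; growth vs vehicle control recorded as inhibition.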

[14] = NCI Yeast Anticancer Drug Screen. Data for the rad14 strain (AID 159);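 note: 0% = growth of vehicle-treated control cultures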; conditions: S. cerevisiae rad14 strain growth inhibition, hits give high values
Procedure, shortened: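 DNA repair-defective yeast, compound-exposed; % growth inhibition derived by comparison with vehicle-treated controls.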

[15] = NCI Yeast Anticancer Drug Screen. Data for the wt2 strain (AID 169);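 note: 0% = growth of vehicle-treated yeast cultures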; conditions: S. cerevisiae wt2 strain growth inhibition, hits give high values
Procedure, shortened: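 Inhibition of yeast growth was determined after compound treatment, normalised to controls receiving only vehicle.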

[16] = NCI Yeast Anticancer Drug Screen. Data for the rad50 strain (AID 155);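 note: 0% = growth of vehicle-only cultures of the same strain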; conditions: S. cerevisiae rad50 strain growth inhibition, hits give high values
Procedure, shortened: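 DNA repair mutant yeast, compound exposure, growth read-out; inhibition is taken relative to vehicle.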

[17] = at 5.0 µM (retest, dose inferred, filed as 0.5)
[18] = at 50.0 µM (retest, dose inferred, filed as 5.0)

Measured: growth inhibition

CCC(C)(C)c1ccc(Oc2ccccc2)c(N)c1
active: [1]; at 11.0 µM 96% | [1]; at 33.0 µM 99% | [1]; at 50.0 µM 93.2% | [1]; at 100.0 µM 99% | [2]; [18] 97% | [2]; at 50.0 µM 93.5% | [3]; at 11.0 µM 96% | [3]; at 33.0 µM 99% | [3]; at 100.0 µM 97% | [4]; [18] 99% | [4]; at 50.0 µM 92.3% | [5]; at 11.0 µM 95% | [5]; at 33.0 µM 99% | [5]; [18] 99% | [5]; at 50.0 µM 92.3% | [5]; at 100.0 µM 98% | [6]; at 11.0 µM 95% | [6]; at 33.0 µM 98% | [6]; at 100.0 µM 98% | [7]; at 11.0 µM 94% | [7]; at 33.0 µM 99% | [7]; at 100.0 µM 98% | [8]; at 50.0 µM 91.2% | [9]; at 11.0 µM 94% | [9]; at 33.0 µM 99% | [9]; at 100.0 µM 97%
inactive: [1]; [17] 44% | [1]; [18] 50% | [2]; [17] 2% | [3]; at 1.2 µM -22% | [3]; at 3.7 µM -2% | [4]; [17] 62% | [5]; at 1.2 µM -10% | [5]; at 3.7 µM -6% | [5]; [17] 36% | [6]; at 1.2 µM -30% | [6]; at 3.7 µM -18% | [7]; at 1.2 µM -17% | [7]; at 3.7 µM 6% | [8]; [17] 39% | [8]; [18] 45% | [9]; at 1.2 µM -31% | [9]; at 3.7 µM -7%

O=C1c2cccc3cccc(c23)C(=O)N1CCNCCN1C(=O)c2cccc3cccc(c23)C1=O
inactive: [10]; at 1.2 µM 1% | [10]; at 3.7 µM 3% | [10]; at 11.0 µM 5% | [10]; at 33.0 µM 14% | [10]; at 100.0 µM 34% | [11]; at 1.2 µM 0% | [11]; at 3.7 µM 0% | [11]; at 11.0 µM -1% | [11]; at 33.0 µM 1% | [11]; at 100.0 µM 5% | [12]; at 1.2 µM -1% | [12]; at 3.7 µM 0% | [12]; at 11.0 µM 0% | [12]; at 33.0 µM 2% | [12]; at 100.0 µM 10% | [13]; at 1.2 µM -3% | [13]; at 3.7 µM 0% | [13]; at 11.0 µM -1% | [13]; at 33.0 µM 1% | [13]; at 100.0 µM 2% | [1]; at 1.2 µM -3% | [1]; at 3.7 µM -4% | [1]; [17] 6% | [1]; at 11.0 µM -3% | [1]; at 33.0 µM 2% | [1]; [18] 4% | [1]; at 50.0 µM 26.4% | [1]; at 100.0 µM 5% | [14]; at 1.2 µM 0% | [14]; at 3.7 µM 1% | [14]; at 11.0 µM 0% | [14]; at 33.0 µM -1% | [14]; at 100.0 µM 4% | [2]; [17] 5% | [2]; [18] 10% | [2]; at 50.0 µM 15.5% | [3]; at 1.2 µM -1% | [3]; at 3.7 µM -2% | [3]; at 11.0 µM 4% | [3]; at 33.0 µM -1% | [3]; at 100.0 µM -1% | [4]; [17] 6% | [4]; [18] 6% | [4]; at 50.0 µM 15.9% | [5]; at 1.2 µM 0% | [5]; at 3.7 µM 1% | [5]; [17] 2% | [5]; at 11.0 µM -2% | [5]; at 33.0 µM -4% | [5]; [18] 1% | [5]; at 50.0 µM 0.65% | [5]; at 100.0 µM -3% | [15]; at 1.2 µM 0% | [15]; at 3.7 µM 0% | [15]; at 11.0 µM 0% | [15]; at 33.0 µM 1% | [15]; at 100.0 µM 5% | [6]; at 1.2 µM 0% | [6]; at 3.7 µM -3% | [6]; at 11.0 µM -1% | [6]; at 33.0 µM 0% | [6]; at 100.0 µM 2% | [7]; at 1.2 µM -1% | [7]; at 3.7 µM -2% | [7]; at 11.0 µM -1% | [7]; at 33.0 µM -1% | [7]; at 100.0 µM 4% | [8]; [17] 4% | [8]; [18] 18% | [8]; at 50.0 µM 7.55% | [9]; at 1.2 µM -3% | [9]; at 3.7 µM -2% | [9]; at 11.0 µM -1% | [9]; at 33.0 µM -1% | [9]; at 100.0 µM 6%

O=C(Cc1ccccc1)NNc1nc(NNC(=O)c2ccncc2)nc(Nc2ccc([N+](=O)[O-])cc2)n1
inactive: [10]; at 1.2 µM 23% | [10]; at 3.7 µM 29% | [10]; at 11.0 µM 68% | [10]; at 33.0 µM 59% | [10]; at 100.0 µM 54% | [11]; at 1.2 µM -81% | [11]; at 3.7 µM 3% | [11]; at 11.0 µM 12% | [11]; at 33.0 µM 19% | [11]; at 100.0 µM 17% | [12]; at 1.2 µM 4% | [12]; at 3.7 µM 10% | [12]; at 11.0 µM 11% | [12]; at 33.0 µM 11% | [12]; at 100.0 µM -3% | [13]; at 1.2 µM 4% | [13]; at 3.7 µM 13% | [13]; at 11.0 µM 52% | [13]; at 33.0 µM 62% | [13]; at 100.0 µM 56% | [16]; at 1.2 µM 2% | [16]; at 3.7 µM 9% | [16]; [17] 8% | [16]; at 11.0 µM 21% | [16]; at 33.0 µM 25% | [16]; [18] 54% | [16]; at 100.0 µM 21% | [14]; at 1.2 µM -3% | [14]; at 3.7 µM 2% | [14]; at 11.0 µM 12% | [14]; at 33.0 µM 14% | [14]; at 100.0 µM 11% | [2]; [17] 0% | [2]; [18] 41% | [3]; at 1.2 µM -8% | [3]; at 3.7 µM -4% | [3]; at 11.0 µM 8% | [3]; at 33.0 µM 11% | [3]; at 100.0 µM 7% | [4]; [17] 42% | [4]; [18] 3% | [4]; at 50.0 µM 64.3% | [5]; at 1.2 µM -2% | [5]; at 3.7 µM -4% | [5]; [17] 6% | [5]; at 11.0 µM 11% | [5]; at 33.0 µM 17% | [5]; [18] 40% | [5]; at 100.0 µM 15% | [6]; at 1.2 µM -3% | [6]; at 3.7 µM 8% | [6]; at 11.0 µM 42% | [6]; at 33.0 µM 58% | [6]; at 100.0 µM 55% | [7]; at 1.2 µM 10% | [7]; at 3.7 µM 32% | [7]; at 11.0 µM 63% | [7]; at 33.0 µM 69% | [7]; at 100.0 µM 64% | [8]; [17] 7% | [8]; [18] 36% | [9]; at 1.2 µM 9% | [9]; at 3.7 µM 26% | [9]; at 11.0 µM 50% | [9]; at 33.0 µM 57% | [9]; at 100.0 µM 49%
active: [16]; at 50.0 µM 71.5% | [2]; at 50.0 µM 87.3% | [5]; at 50.0 µM 77.7% | [8]; at 50.0 µM 86.2%
